Measured values from the supplement of paper PMC11732987, “Enantioselective OTUD7B fragment discovery through chemoproteomics screening and high-throughput optimisation” (Communications Chemistry, 2025).

Tests used:
Assay in all cases: log2 ratio of Biotin-Ahx-Ub-VS probe labelling (fragment/DMSO); higher = less target engagement (more negative = stronger competition), active = hit call of the paper (q ≤ 0.05, log2 ratio ≤ -1)
Conditions in all cases: compound concentration: 200 uM; treatment time: 3 h
[1] = target: T1, USP42 (UniProt Q9H9J4)
T1 sequence (whole entry): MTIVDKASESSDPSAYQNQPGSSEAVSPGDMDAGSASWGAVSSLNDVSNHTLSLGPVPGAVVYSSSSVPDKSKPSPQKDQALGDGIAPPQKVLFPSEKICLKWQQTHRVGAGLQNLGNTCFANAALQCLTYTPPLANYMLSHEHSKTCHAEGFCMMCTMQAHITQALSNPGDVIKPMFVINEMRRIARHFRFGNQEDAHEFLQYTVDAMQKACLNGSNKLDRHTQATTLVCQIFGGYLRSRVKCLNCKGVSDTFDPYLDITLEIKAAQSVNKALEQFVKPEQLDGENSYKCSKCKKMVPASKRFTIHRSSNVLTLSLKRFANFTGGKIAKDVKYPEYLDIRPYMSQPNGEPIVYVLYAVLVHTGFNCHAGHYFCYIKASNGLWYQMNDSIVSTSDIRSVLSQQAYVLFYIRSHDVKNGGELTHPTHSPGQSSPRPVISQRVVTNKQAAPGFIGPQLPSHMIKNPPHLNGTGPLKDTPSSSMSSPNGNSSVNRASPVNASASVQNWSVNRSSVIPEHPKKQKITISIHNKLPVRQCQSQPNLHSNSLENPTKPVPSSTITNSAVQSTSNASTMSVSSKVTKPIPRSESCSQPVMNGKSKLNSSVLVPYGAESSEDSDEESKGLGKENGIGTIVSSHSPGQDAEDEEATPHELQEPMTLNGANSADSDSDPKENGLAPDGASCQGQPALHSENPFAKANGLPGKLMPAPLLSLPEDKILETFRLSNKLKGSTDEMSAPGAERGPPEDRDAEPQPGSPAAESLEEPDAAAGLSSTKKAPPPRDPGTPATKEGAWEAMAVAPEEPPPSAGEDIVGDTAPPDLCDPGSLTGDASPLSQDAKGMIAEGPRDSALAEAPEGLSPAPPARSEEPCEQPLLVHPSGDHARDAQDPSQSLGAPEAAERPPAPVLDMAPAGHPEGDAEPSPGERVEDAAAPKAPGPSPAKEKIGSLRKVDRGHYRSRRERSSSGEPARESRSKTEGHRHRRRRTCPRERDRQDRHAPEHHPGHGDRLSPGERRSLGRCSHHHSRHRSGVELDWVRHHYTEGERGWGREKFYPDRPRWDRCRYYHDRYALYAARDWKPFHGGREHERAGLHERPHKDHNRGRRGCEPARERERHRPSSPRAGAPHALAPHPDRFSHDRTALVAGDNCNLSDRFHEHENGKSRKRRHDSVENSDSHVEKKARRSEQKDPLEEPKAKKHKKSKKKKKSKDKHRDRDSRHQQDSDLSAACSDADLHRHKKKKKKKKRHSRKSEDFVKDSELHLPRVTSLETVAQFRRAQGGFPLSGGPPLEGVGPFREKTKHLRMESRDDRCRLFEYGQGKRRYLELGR
How it was run: (§1)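 HEK293T lysate (495 µg per sample, in Tris/CHAPS/IGEPAL buffer with protease inhibitors) was treated in triplicate with fragment at 200 µM or with DMSO for 3 h. It was then treated with Biotin-Ahx-Ub-VS (0.5 µM final) for 1 h. Labelled DUBs were NeutrAvidin-enriched, digested with LysC and trypsin, and run by diaPASEF LC-MS/MS. Spectronaut label-free quantities were global-median-normalised. Values are average log2 ratios fragment/DMSO by unpaired t-test, using proteins with ≥2 unique peptides.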

[2] = target: USP46 (UniProt P62068)
How it was run: as §1

[3] = target: T2, USP47 (UniProt Q96K76)
T2 sequence (whole entry): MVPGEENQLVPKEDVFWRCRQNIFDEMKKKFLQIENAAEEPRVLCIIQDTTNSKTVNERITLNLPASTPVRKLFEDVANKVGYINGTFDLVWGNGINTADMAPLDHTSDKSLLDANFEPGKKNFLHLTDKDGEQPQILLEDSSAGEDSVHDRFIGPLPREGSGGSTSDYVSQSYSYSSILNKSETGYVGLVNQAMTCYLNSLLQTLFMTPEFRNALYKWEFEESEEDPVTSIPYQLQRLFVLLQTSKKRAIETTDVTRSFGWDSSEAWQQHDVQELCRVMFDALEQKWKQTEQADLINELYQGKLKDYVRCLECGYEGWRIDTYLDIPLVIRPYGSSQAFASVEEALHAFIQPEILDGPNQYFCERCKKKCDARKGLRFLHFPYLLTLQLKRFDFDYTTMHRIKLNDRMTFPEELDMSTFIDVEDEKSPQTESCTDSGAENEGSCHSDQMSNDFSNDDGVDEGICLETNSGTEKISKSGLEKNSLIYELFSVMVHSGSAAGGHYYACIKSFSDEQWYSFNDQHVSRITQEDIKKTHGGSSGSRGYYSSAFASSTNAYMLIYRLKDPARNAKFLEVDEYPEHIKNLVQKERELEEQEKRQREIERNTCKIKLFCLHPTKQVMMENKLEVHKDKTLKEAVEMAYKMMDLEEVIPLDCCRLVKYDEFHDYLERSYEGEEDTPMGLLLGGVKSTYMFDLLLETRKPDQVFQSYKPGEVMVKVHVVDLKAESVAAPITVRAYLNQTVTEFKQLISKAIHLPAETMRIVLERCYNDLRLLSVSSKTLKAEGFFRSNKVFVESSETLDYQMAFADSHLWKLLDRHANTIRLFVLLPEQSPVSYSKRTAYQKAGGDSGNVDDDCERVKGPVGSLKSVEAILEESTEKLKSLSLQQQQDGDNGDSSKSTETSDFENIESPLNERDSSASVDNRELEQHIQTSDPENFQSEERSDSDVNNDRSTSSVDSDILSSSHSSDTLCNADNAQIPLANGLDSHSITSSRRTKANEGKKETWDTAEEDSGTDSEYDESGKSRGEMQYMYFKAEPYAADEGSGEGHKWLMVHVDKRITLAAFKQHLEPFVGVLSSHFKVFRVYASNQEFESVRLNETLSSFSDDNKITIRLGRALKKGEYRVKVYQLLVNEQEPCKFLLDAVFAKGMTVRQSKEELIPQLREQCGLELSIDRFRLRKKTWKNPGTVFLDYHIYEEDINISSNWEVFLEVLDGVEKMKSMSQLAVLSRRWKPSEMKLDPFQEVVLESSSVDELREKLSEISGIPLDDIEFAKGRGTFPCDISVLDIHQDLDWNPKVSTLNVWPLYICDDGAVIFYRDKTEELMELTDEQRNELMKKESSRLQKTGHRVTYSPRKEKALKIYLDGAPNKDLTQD
How it was run: as §1

[4] = target: T3, USP48 (UniProt Q86UV5)
T3 sequence (whole entry): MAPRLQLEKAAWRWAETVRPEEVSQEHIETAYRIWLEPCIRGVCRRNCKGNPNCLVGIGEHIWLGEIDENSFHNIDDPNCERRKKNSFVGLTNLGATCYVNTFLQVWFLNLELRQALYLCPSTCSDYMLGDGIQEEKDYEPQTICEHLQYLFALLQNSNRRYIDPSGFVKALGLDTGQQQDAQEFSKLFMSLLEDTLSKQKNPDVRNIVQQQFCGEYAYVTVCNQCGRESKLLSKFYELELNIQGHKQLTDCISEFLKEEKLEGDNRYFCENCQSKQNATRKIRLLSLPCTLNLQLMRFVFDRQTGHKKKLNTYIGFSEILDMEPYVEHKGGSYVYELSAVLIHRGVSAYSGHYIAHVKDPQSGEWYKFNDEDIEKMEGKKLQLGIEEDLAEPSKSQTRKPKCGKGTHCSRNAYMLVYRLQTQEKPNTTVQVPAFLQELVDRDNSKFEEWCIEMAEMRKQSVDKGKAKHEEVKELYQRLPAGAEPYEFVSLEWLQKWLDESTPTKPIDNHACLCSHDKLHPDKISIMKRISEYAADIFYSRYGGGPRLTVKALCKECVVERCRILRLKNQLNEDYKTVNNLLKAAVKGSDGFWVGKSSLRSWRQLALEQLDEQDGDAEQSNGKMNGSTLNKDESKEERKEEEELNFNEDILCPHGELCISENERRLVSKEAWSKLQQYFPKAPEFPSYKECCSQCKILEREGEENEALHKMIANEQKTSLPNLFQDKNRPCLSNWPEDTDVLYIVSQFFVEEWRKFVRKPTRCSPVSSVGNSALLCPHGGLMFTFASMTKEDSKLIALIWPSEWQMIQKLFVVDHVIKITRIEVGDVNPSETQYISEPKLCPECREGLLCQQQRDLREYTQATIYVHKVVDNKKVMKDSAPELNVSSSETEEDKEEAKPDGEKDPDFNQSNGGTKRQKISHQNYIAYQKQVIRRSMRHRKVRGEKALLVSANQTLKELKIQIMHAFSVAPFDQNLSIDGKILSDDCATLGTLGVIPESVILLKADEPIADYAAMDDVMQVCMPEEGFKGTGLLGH
How it was run: as §1

[5] = target: T4, USP5 (UniProt P45974)
T4 sequence (whole entry): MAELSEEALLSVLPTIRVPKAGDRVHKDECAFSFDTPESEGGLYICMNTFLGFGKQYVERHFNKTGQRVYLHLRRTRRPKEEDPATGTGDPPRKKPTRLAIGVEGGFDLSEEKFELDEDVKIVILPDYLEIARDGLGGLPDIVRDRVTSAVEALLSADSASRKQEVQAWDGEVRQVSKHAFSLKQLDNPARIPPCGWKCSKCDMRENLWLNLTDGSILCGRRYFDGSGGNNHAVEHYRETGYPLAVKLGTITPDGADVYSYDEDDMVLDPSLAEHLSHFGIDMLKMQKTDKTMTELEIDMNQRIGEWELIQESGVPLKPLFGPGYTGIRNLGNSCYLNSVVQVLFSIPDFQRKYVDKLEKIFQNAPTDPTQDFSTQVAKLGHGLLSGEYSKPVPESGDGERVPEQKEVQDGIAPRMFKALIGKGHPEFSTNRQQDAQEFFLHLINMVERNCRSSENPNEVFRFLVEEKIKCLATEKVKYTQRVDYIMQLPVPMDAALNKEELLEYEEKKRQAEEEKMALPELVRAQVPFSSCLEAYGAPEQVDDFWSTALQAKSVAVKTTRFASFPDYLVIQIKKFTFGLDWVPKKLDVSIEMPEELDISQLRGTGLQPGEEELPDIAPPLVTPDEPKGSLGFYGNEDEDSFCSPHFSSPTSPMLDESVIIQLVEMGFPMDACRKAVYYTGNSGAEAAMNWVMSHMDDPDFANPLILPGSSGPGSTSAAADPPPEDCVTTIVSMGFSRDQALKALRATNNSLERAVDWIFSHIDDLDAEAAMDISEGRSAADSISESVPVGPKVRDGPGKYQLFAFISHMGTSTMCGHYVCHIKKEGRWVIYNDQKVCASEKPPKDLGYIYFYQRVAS
How it was run: as §1

[6] = target: USP54 (UniProt Q70EL1)
How it was run: as §1

[7] = target: USP7 (UniProt Q93009)
How it was run: as §1

[8] = target: T5, USP8 (UniProt P40818)
T5 sequence (whole entry): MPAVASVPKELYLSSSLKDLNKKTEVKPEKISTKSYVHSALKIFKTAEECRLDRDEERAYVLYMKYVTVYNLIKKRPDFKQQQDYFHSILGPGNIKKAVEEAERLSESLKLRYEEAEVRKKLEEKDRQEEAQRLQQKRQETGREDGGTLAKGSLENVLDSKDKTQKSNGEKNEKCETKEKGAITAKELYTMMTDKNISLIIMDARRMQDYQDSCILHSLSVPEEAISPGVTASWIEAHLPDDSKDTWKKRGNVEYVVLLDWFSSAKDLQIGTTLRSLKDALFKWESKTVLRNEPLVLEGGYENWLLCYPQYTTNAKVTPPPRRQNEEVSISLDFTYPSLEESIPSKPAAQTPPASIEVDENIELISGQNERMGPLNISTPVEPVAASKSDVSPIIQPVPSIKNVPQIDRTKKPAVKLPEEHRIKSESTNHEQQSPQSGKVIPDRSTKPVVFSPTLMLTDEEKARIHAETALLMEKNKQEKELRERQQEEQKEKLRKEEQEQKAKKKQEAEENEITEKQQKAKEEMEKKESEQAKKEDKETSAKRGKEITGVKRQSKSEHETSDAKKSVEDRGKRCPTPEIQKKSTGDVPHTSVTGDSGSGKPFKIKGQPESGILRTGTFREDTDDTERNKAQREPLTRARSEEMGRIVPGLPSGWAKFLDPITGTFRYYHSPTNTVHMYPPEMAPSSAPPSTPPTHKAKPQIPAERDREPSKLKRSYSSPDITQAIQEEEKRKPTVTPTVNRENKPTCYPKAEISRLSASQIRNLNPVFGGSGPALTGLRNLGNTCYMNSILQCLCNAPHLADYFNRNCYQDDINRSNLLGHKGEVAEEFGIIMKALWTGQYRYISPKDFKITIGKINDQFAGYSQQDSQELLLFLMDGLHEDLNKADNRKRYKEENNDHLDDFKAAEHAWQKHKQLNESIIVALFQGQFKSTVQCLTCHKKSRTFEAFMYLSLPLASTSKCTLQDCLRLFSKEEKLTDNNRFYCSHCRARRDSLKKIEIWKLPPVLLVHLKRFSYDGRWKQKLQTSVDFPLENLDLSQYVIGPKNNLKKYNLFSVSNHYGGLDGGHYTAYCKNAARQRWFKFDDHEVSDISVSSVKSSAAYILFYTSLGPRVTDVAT
How it was run: as §1

[9] = target: USP9X (UniProt Q93008)
How it was run: as §1

[10] = target: UniProt O00487
How it was run: as §1

Measured: log2 ratio of Biotin-Ahx-Ub-VS probe labelling

Chain of USP7 (Q93009 whole entry, looked up): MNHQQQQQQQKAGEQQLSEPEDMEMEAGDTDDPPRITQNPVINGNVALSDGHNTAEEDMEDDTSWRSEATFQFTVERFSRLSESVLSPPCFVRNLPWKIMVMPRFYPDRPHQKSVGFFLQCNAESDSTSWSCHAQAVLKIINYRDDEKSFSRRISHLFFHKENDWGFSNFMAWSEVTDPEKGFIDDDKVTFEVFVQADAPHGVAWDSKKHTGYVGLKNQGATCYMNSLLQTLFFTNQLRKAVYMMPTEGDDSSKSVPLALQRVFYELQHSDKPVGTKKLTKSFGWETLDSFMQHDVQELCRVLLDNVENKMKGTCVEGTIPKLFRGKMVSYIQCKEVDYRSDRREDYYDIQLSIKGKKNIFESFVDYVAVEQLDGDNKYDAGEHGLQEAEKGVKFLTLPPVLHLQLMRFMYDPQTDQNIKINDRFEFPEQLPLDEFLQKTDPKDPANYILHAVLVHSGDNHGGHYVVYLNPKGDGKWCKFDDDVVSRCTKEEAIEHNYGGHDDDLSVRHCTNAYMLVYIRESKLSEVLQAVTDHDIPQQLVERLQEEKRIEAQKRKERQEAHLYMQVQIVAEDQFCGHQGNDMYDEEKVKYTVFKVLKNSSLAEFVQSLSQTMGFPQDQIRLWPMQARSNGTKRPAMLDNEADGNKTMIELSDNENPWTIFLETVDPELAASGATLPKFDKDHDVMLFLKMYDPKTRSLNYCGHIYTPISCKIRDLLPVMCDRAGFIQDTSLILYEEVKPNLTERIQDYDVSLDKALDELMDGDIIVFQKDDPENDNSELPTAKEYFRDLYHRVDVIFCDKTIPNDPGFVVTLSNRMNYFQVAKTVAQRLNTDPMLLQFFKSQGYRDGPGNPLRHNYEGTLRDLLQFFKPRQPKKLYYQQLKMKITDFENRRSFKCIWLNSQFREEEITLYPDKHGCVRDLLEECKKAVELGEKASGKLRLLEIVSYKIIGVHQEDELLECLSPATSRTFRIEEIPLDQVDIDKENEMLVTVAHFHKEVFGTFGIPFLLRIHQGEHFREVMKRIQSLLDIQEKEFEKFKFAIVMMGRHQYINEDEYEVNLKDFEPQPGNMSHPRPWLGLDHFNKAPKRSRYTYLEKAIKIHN
Chain of UniProt O00487 (O00487 whole entry): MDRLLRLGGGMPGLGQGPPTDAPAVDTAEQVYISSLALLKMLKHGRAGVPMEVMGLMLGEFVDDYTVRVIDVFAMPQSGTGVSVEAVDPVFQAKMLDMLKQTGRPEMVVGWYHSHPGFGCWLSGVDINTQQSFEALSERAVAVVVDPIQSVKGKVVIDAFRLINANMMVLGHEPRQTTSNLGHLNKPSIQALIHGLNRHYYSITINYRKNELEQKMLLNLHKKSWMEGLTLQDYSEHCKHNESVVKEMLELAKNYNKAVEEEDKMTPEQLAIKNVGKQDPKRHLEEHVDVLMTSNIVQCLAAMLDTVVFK
Chain of USP46 (P62068 whole entry): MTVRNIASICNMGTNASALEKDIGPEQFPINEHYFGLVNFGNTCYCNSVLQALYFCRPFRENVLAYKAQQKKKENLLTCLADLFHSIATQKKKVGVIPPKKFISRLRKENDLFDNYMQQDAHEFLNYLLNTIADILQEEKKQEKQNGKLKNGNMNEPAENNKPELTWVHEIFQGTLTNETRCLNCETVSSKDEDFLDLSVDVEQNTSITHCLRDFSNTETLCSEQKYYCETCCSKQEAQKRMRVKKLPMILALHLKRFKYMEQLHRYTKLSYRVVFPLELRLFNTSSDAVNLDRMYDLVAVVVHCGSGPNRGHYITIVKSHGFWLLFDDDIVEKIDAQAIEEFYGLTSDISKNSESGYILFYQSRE
Chain of USP9X (Q93008 whole entry): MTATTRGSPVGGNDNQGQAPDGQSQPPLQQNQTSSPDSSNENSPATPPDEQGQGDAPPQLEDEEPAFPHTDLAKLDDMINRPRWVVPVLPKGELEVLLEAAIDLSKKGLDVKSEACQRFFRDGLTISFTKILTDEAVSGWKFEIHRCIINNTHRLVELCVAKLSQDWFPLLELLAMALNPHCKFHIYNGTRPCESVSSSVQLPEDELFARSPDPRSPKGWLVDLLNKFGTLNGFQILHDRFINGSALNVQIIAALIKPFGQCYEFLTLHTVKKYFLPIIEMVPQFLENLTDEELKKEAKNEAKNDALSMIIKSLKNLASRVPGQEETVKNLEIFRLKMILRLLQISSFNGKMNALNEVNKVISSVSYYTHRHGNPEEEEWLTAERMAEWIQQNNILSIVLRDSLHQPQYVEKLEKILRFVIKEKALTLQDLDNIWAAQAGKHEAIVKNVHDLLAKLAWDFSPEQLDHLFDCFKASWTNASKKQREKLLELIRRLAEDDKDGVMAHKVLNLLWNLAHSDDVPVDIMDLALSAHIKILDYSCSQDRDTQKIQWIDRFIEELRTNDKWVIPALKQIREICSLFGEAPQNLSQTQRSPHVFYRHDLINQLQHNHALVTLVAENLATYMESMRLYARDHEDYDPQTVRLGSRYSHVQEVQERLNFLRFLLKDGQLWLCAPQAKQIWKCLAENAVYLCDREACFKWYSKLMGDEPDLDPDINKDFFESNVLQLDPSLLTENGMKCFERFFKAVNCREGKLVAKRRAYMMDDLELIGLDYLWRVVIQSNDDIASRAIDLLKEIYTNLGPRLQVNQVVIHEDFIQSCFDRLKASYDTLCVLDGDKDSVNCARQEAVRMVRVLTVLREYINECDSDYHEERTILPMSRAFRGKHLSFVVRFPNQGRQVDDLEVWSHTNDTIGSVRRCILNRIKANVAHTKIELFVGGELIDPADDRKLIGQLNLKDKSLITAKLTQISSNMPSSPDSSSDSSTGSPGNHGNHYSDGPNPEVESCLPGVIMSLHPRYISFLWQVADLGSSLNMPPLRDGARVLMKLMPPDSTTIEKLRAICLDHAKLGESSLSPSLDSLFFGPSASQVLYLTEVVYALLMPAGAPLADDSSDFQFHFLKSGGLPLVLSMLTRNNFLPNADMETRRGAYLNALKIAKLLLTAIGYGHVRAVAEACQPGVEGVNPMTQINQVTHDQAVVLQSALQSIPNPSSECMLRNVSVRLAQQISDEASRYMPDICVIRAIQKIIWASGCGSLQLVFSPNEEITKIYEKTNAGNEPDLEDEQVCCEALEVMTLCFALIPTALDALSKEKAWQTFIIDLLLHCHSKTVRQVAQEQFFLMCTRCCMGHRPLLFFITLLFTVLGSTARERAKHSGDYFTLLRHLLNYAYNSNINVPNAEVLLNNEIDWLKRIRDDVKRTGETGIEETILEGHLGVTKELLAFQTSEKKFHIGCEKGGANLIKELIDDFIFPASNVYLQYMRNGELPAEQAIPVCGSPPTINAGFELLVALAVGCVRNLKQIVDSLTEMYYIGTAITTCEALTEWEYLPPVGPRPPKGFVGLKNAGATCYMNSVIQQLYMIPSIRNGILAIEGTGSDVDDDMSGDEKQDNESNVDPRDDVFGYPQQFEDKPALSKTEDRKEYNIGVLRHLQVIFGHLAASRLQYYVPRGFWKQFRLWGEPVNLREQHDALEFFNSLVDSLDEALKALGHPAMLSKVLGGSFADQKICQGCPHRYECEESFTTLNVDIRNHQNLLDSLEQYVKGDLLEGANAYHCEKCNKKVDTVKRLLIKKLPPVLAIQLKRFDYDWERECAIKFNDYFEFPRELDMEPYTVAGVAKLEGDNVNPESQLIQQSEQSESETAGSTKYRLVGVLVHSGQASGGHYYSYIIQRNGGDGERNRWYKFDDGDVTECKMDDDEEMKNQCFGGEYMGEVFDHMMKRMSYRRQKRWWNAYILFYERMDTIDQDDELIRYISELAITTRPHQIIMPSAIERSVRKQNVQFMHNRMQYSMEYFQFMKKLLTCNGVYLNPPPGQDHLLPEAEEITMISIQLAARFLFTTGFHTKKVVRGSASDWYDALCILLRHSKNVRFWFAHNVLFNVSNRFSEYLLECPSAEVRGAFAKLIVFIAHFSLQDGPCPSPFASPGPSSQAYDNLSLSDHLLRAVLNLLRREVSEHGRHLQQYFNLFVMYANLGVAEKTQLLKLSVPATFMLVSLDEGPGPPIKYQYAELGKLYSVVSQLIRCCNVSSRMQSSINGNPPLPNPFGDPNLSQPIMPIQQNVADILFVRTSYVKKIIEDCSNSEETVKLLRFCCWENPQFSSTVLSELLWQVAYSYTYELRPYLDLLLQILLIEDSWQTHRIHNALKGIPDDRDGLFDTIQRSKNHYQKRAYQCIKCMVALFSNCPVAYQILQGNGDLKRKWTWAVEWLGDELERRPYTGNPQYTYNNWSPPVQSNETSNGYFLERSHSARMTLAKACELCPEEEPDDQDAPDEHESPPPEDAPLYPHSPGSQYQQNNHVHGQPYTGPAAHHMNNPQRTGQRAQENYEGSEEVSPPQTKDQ

N#Cc1cnn(-c2ccccc2)c1NC(=O)CCl
inactive: [1] -0.0771 | [2] -0.0464 | [3] -0.263 | [4] -0.451 | [5] -0.203 | [6] 0.718 | [7] -0.45 | [8] -0.512 | [9] -0.317 | [10] -0.0605
